Experiment [1] is described as follows: growth inhibition of DIPG glioma cells, dose response, cell-based, SU-DIPG-XVII, MIPE5.0, CellTiter-Glo, qHTS (AID 1347060).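 For AC50: cells exposed to compound for 48 hours before viability readout.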 As to conditions: SU-DIPG-XVII viability, CellTiter-Glo ATP luminescence.
The nature of experiment [2]: growth inhibition of DIPG glioma cells, dose response, cell-based, SU-DIPG-XIII, MIPE4.0, CellTiter-Glo, qHTS (AID 1347061; cut-off not given, nearly all actives have AC50 up to about 37 µM;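 note: cells exposed to compound for 48 hours before readout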). As to conditions: SU-DIPG-XIII viability, CellTiter-Glo ATP luminescence.
A short description of experiment [3]: growth inhibition of DIPG glioma cells, dose response, cell-based, JHH-DIPG-1, MIPE4.0, CellTiter-Glo, qHTS (AID 1347062; cut-off not given, nearly all actives have AC50 up to about 27 µM;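 for AC50: cells exposed to compound for two days before readout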). Conditions: JHH-DIPG-1 viability, CellTiter-Glo ATP luminescence. A general note: Cellular ATP, detected with luciferase, serves as a proxy for viable cell number.
The nature of experiment [4]: growth inhibition of DIPG glioma cells, dose response, cell-based, SU-DIPG-IV, MIPE4.0, CellTiter-Glo, qHTS (AID 1347063; cut-off not given, nearly all actives have AC50 up to about 30 µM;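 note: compound exposure lasted 48 hours before the viability readout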). Conditions: SU-DIPG-IV viability, CellTiter-Glo ATP luminescence.
The nature of experiment [5]: viability loss in pontine glioma line – cell-based, SU-DIPG-XXV, MIPE5.0, CellTiter-Glo, qHTS, dose response (AID 1347065).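 Note: cells exposed to compound for 48 hours before ATP readout.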 As to conditions: CellTiter-Glo ATP luminescence.
Experiment [6] in a line: SU-DIPG-VI glioma cell viability, MIPE4.0 library, CellTiter-Glo luminescence, qHTS (AID 1347066; cut-off not given, nearly all actives have AC50 up to about 30 µM;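 note: cells exposed to compound for 48 hours before readout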). As to conditions: CellTiter-Glo ATP luminescence.
Experiment [7] can be described thus: JHH-DIPG-1 glioma cell viability, MIPE5.0 library, CellTiter-Glo luminescence, qHTS (AID 1347067).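 Note: cells exposed to compound for 48 hours before readout.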 Conditions: JHH-DIPG-1 glioma viability, CellTiter-Glo ATP luminescence.
Experiment [8] is described as follows: sensitizers of A549 cells to miR-34 induction, primary screen, imaging, A549 dox-inducible miR-34, nuclei and caspase counts (AID 1347080;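 active = compounds whose cell count with miR-34 switched on is under 0.7 times the count with it off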). Conditions: A549 miR-34 inducible, Hoechst nuclei count, 48 h.
Experiment [9] can be described thus: survival rescue of mitochondrial mutant cells in low glucose, primary screen, MELAS cybrids, Rieske KO mouse fibroblasts, CellTiter-Glo (AID 1508586;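 active = mean z-score across replicates of 1.96 or higher in either the MELAS or the Rieske mutant cell line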;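 note: z relative to plate mean and SD of compound and empty wells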).
Experiment [10] is described as follows: SU-DIPG-XXV glioma cell viability, MIPE5.0 library, qHTS (AID 1347068; cut-off not given, nearly all actives have IC50 up to about 30 µM;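 for IC50: cells exposed to compound for 48 hours before viability readout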). A general note: Quantitative high-throughput screening tests each substance at several concentrations.
The nature of experiment [11]: growth inhibition of DIPG glioma cells, dose response, cell-based, SU-DIPG-XIII, MIPE5.0, CellTiter-Glo, qHTS (AID 1347064; cut-off not given, nearly all actives have AC50 up to about 23 µM;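 for AC50: cells exposed to compound for 48 hours before the viability read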). As to conditions: SU-DIPG-XIII viability, CellTiter-Glo ATP luminescence.
Experiment [12] is described as follows: LFS_MB_P medulloblastoma growth inhibition, cell-based, chromothripsis tumors, cisplatin or BGB combos (AID 1671449; in the data active = inhibition above about 80%;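 note: cells exposed for 96 hours; 0% = vehicle DMSO and 100% = killing by high DMSO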). As to conditions: LFS_MB_P medulloblastoma cells.
Experiment [13] is described as follows: HDN33 neuroblastoma growth inhibition, cell-based, chromothripsis tumors, cisplatin or BGB combos (AID 1671450; in the data active = inhibition above about 80%;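 note: cells exposed to compound for four days; 0% = vehicle DMSO and 100% = cell killing by high DMSO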). Conditions: HDN33 neuroblastoma cells, stronger effect = higher value.
A short description of experiment [14]: ICB984 medulloblastoma cell growth inhibition, synergistic combos for chromothripsis tumors, cisplatin or BGB combos (AID 1671451; call rule not given here;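 note: cells exposed for 96 hours before readout; 0% = vehicle DMSO and 100% = killing by high DMSO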). As to conditions: ICB984 medulloblastoma cells, drug combinations, stronger effect = higher value.
Experiment [15] can be described thus: HTB85 osteosarcoma cell growth inhibition, synergistic combos for chromothripsis tumors, BGB or cisplatin IC20 combos (AID 1671453; in the data active = inhibition above about 80%;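 note: cells exposed for 96 hours before readout; 0% = vehicle DMSO and 100% = high DMSO killing control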). As to conditions: HTB85 osteosarcoma cells, drug combinations, stronger effect = higher value.
Experiment [16] can be described thus: MDA-MB-436 breast carcinoma cell growth inhibition, synergistic combos for chromothripsis tumors, BGB or cisplatin combos (AID 1671458; call rule not given here;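 note: cells exposed for 96 hours; 0% = vehicle DMSO and 100% = killing by high DMSO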). Conditions: MDA-MB-436 breast carcinoma growth inhibition, drug combinations, stronger effect = higher value.
Experiment [17] can be described thus: growth inhibition of BT084 medulloblastoma cells, cell-based, ICGC_MB145, cisplatin and BGB IC40 combos (AID 1671461; in the data active = inhibition above about 80%;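 note: cells exposed to drugs for 96 hours; 0% = vehicle DMSO and 100% = high DMSO full killing control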). As to conditions: drug combinations, stronger effect = higher value.
Experiment [18] can be described thus: growth inhibition of RCMB18 medulloblastoma cells, cell-based, cisplatin and BGB IC40 combos (AID 1671462; in the data active = inhibition above about 80%;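 note: cells exposed to compound for four days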). Conditions: stronger effect = higher value.
Where [19] appears, read: stronger effect = lower value, cell number ratio, induced over uninduced.
[20] abbreviates: measured here: relative caspase fold change +Dox/-Dox.
Setting [21] is: measured here: total cells with miR-34 induction, stronger effect = lower value.
Where [22] appears, read: measured here: total cells without miR-34 induction.
Where [23] appears, read: MELAS cybrid survival, CellTiter-Glo 48 h, stronger effect = higher value.
Where [24] appears, read: Rieske KO mouse fibroblast survival, CellTiter-Glo 72 h.

Values joined by “and” are separate entries in the source; they are usually repeats but may differ in a detail not shown here. Equal entries are not always repeated. Records with an inconclusive call do not appear. Some structures have more than one record in an assay (separate samples or runs), and their calls can disagree. Active and inactive are the calls of the source. Unless noted, no cut-off is given here; in the data, nearly all actives have AC50 up to about 26 µM.

As a reminder, the AC50 is the concentration at which the activity in the assay is half-maximal. For `O=C(O)c1ccc(Nc2ncc3c(n2)-c2ccc(Cl)cc2C(c2c(F)cccc2F)=NC3)cc1`, the values for the AC50 in [1], in [5] and in [7] were 4170 nM (active), 372 nM (active) and 16600 nM (active), respectively. For the same compound, the compound was classed as inactive in experiment [2], in experiment [3], in experiment [4] and in experiment [6]. In addition, the fold change was 0.96 (inactive) in experiment [8] (setting [19]) and 0.787 in experiment [8] (setting [20]). Moreover, the cell count in experiment [8] (setting [21]) worked out at 2100; in experiment [8] (setting [22]), 2190. Besides, the values for the z-score in [9] (setting [23]) and in experiment [9] (setting [24]) were -0.524 (inactive) and 0.65, respectively.
For `NC(=O)c1cccc(-c2cccc(OC(=O)NC3CCCCC3)c2)c1`, the compound was classed as inactive in experiment [1], in [2], in experiment [3], in experiment [4], in experiment [5] and in experiment [6]. Further, the compound was classed as inactive in experiment [7] and in experiment [10]. The fold change was 1.39 (inactive) and 0.902 (inactive) in experiment [8] (setting [19]); 1.45 and 0.843 in experiment [8] (setting [20]). The cell count was 5620 and 8620 in [8] (setting [21]); 4040 and 9560 in [8] (setting [22]). In addition, the z-score was -0.288 (inactive) in experiment [9] (setting [23]) and -0.11 in experiment [9] (setting [24]).
As for `OC[C@H]1OC(O)C[C@@H](O)[C@@H]1O` (some centres undefined), the call in [1], in experiment [2], in [3], in experiment [4], in experiment [5] and in [6] was inactive. The compound was classed as inactive in experiment [7] and in experiment [10].
Take `C[C@@]1(c2cc(-c3cncnc3)c(F)cc2F)CCSC(N)=N1`: the compound was classed as inactive in experiment [1], in [11], in experiment [5], in experiment [6], in experiment [7] and in [10]. The half-maximal activity concentration (AC50) in experiment [2] and in experiment [3] was 14800 nM (active) each time. The fold change was 0.883 (inactive) in [8] (setting [19]) and 1.05 in [8] (setting [20]). For the same compound, the cell count turned out to be 8550 in experiment [8] (setting [21]) and 9680 in experiment [8] (setting [22]). Further, the figures for the z-score in experiment [9] (setting [23]) and in experiment [9] (setting [24]) were -0.425 (inactive) and 0.36, respectively.
One may read the IC50 as the concentration that gives 50% inhibition. By inhibition is commonly meant the relative decrease from the control value, in per cent. Turning to `COc1ccc(-c2nc(N3CCOCC3)c3sc(CN(C)c4ncc(C(=O)NO)cn4)cc3n2)cn1`, the AC50 in experiment [1] was 23.5 nM (active); in experiment [2], 37.2 nM (active); in experiment [3], 13.2 nM (active); in experiment [11] it was 26.3 nM (active); in [5], 14.8 nM (active); in experiment [6] it was 2.63 nM (active). In [7], the AC50 was 6.62 nM (active). The IC50 in experiment [10] was 295 nM (active). Also, the fold change in experiment [8] (setting [19]) is 1.02 (inactive); in [8] (setting [20]), 0.447. Also, the results for the cell count in experiment [8] (setting [21]) and in experiment [8] (setting [22]) were 1250 and 1230, respectively. Further, the z-score is -0.053 (inactive) in experiment [9] (setting [23]) and -3.69 in experiment [9] (setting [24]). Also, the inhibition in experiment [12] (at 0.5 µM, stronger effect = higher value) was -17.1% (inactive) and 84.7% (active); in experiment [12] (measured here: combination with BGB IC20, at 0.005 µM) it was -19% and -26.8%; in experiment [12] (measured here: combination with BGB IC40, at 0.005 µM), -13.4% and -10.7%; in [12] (measured here: combination with BGB IC40, at 0.05 µM) it was -8.69% and -6.92%; in experiment [12] (measured here: combination with cisplatin, at 0.5 µM, stronger effect = higher value), -32.9% and 119%; in experiment [12] (measured here: combination with cisplatin, at 5 µM, stronger effect = higher value), 120% and 126%. Besides, the inhibition was 99.9% and 99.7% in experiment [13] (BGB combo, at 5 µM); 98.9% (active) and 93.4% (active) in [13] (at 0.5 µM); 99.9% in experiment [13] (cisplatin combo, at 5 µM); 97.8% and 90.5% in [13] (measured here: with BGB IC20 combination, at 0.5 µM); 99.5% and 96.1% in experiment [13] (measured here: with cisplatin IC20 combination, at 0.5 µM); 99.9% in experiment [13] (single agent, at 5 µM). For the same compound, the inhibition is 85.9% and 87.2% in experiment [14] (BGB IC20 combo, at 0.005 µM); 93.2% and 94% in experiment [14] (BGB IC40 combo, at 0.005 µM); 101% in experiment [14] (BGB IC40 combo, at 0.05 µM); -8.74% (inactive) and -32% (inactive) in [14] (at 0.5 µM); 101% in [14] (cisplatin combo, at 0.05 µM); 10.9% and -33% in experiment [14] (cisplatin combo, at 0.5 µM). The inhibition in experiment [14] (cisplatin combo, at 5 µM) was 21.2% and -18.3%; in experiment [14] (measured here: 5 uM single agent, at 5 µM), 1.99% and 3.43%; in [15] (at 0.5 µM) it was 99.5% (active) and 95.4% (active); in [15] (measured here: with BGB IC20, at 0.5 µM), 99.5% and 93.3%; in [15] (measured here: with BGB IC20, at 5 µM) it was 99.8% and 99.9%; in experiment [15] (measured here: with cisplatin IC20, at 0.5 µM), 99.9%. Besides, the inhibition was 100% and 99.9% in [15] (measured here: with cisplatin IC20, at 5 µM); 99.9% in experiment [15] (single agent, at 5 µM); 55.1% (inactive) and 39.3% (inactive) in experiment [16] (at 0.5 µM); 45.2% and 33.3% in experiment [16] (measured here: BGB combination, at 0.5 µM); 89.9% and 80.2% in [16] (measured here: BGB combination, at 5 µM); 50.8% and 33.9% in experiment [16] (measured here: cisplatin combination, at 0.5 µM). In addition, the inhibition in experiment [16] (measured here: cisplatin combination, at 5 µM) is 91.2% and 86.1%; in experiment [17] (at 0.5 µM), 84.3% (active) and 90.7% (active); in experiment [17] (cisplatin combination, at 0.5 µM) it was 99.6% and 101%; in [17] (cisplatin combination, at 5 µM), 102% and 106%; in experiment [17] (measured here: BGB IC40 combination 0.05 uM, at 0.05 µM) it was 55.4% and 3.88%; in experiment [17] (single agent, at 5 µM) it was 109% and 106%. In addition, the inhibition is 90.3% (active) and 89.8% (active) in experiment [18] (at 0.5 µM); 97.3% and 101% in [18] (cisplatin combo, at 5 µM); 42.1% and 41.3% in experiment [18] (measured here: BGB IC40 combination, at 0.05 µM); 91.8% and 91.3% in [18] (measured here: combination with cisplatin, at 0.5 µM); 98.7% and 99.3% in [18] (single agent, at 5 µM).

Source of the values: PubChem BioAssay.
